Laboratory results as given in PubChem BioAssay (NCATS).
Records with an inconclusive call do not appear. Where a call stands in place of a potency, no number is given. Active and inactive are the calls of the source. Calls come from the whole dose curve; as a rule, active = well fitted inhibition curve with a large enough effect; inconclusive = small, poorly fitted or top-dose-only effect; inactive = flat fitted curve, though single readings scatter.

target: Ubiquitin carboxyl-terminal hydrolase 1 (Homo sapiens) (UniProt O94782); assay: Inhibitors of USP1/UAF1: Pilot qHTS (AID 504865); details: purified USP1/UAF1, Ub-rhodamine cleavage fluorescence; series mostly up to 114 µM; note: nearly all actives have a fitted effect of over 35% in size
Description: Deubiquitinating enzymes (DUBs) are a class of enzymes that can cleave isopeptide bond formed between the C-terminal carboxylate of ubiquitin and a lysine side-chain amino group on the target protein. Among them, ubiquitin specific proteases (USPs) constitute the largest DUB family. Human USPs are emerging as promising targets for pharmacological intervention because of their connection to a number of human diseases, including prostate, colon and breast cancer (1, 2), pediatric acute lymphoblastic leukemia (3), and familial cylindromatosis (4). The advantage of inhibiting USPs lies in the potential specificity of therapeutic intervention that can lead to better efficacy and reduce nonspecific side effects.
In a collaboration between the University of Delaware and the NIH Chemical Genomics Center, a high-throughput screen assay was developed to screen for USP1/UAF1 inhibitors. This miniaturized assay has a fluorescent read-out and is used to screen the NIH Molecular Libraries Small Molecule Repository (MLSMR) in order to identify a small molecule that inhibits USP1.
NIH Chemical Genomics Center [NCGC]
NIH Molecular Libraries Probe Centers Network [MLPCN]
Assay Submitter (PI): Zhihao Zhuang, University of Delaware
1. Priolo, C., et al. (2006) The isopeptidase USP2a protects human prostate cancer from apoptosis. Cancer Res 66, 8625-8632
2. Popov, N., et al. (2007) The ubiquitin-specific protease USP28 is required for MYC stability. Nat Cell Biol 9, 765-774
3. De Pitta, C., et al. (2005) A leukemia-enriched cDNA microarray platform identifies new transcripts with relevance to the biology of pediatric acute lymphoblastic leukemia. Haematologica 90, 890-898
4. Kovalenko, A., et al. (2003) The tumour suppressor CYLD negatively regulates NF-kappaB signalling by deubiquitination. Nature 424, 801-805
3 microliters of reagents (buffer in columns 3 and 4 as negative control and 1nM USP1/UAF1 complex in columns 1, 2, and 5-48) are dispensed into Greiner black solid bottom 1536-well assay plates. Compounds are then transferred via Kalypsys pin tool equipped with 1536-pin array (10nl slotted pins, V&P Scientific, San Diego, CA). Following an incubation step of 15 min at room temperature, 1ul of Ub-Rho substrate (150nM final concentration) is added to initiate the reaction. The plates are immediately centrifuged at 1000 rpm for 15 seconds, and subsequently transferred to a ViewLux high-throughput CCD imager (PerkinElmer) wherein kinetic measurements of fluorescence are acquired using 480 nm excitation/540 nm emission filter set (6 reads every 60 seconds, see Table 1). All reagents are diluted in an assay buffer consisting of 50mM HEPES (pH 7.8), 0.5mM EDTA, 0.1 mg/ml BSA, 1mM TCEP, and 0.01% Tween-20.
Potency is the fitted concentration of half-maximal effect.

Ubiquitin carboxyl-terminal hydrolase 1 (Homo sapiens), sequence (O94782 whole entry, looked up): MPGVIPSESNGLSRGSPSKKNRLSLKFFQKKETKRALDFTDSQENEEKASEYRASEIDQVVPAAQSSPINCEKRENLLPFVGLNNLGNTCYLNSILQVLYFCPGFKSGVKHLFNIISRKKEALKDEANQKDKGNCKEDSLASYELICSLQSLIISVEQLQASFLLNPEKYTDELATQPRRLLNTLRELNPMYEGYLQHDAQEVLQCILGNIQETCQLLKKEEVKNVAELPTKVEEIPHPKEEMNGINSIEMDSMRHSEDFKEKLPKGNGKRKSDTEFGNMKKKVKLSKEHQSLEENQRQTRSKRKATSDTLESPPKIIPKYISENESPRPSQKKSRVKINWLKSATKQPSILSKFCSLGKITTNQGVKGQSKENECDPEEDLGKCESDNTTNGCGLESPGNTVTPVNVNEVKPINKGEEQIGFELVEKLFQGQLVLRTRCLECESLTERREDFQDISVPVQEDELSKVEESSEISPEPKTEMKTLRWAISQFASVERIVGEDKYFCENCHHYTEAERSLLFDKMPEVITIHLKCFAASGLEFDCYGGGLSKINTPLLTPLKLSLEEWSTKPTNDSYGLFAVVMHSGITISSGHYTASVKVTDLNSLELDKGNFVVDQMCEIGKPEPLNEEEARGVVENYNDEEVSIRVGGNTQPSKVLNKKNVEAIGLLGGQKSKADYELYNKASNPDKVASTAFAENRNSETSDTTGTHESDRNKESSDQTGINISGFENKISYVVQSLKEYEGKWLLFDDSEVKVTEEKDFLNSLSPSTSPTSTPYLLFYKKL

Row | Structure (SMILES) | Potency
1 | Cc1cc(-c2ccc(N=Nc3c(S(=O)(=O)O)cc4cc(S(=O)(=O)O)cc(N)c4c3O)c(C)c2)ccc1N=Nc1c(S(=O)(=O)O)cc2cc(S(=O)(=O)O)cc(N)c2c1O | 8.91 µM (active)
2 | COc1ccc(-c2noc(CC(=O)O)c2-c2ccc(OC)cc2)cc1 | inactive
3 | CO/N=C(\C(=O)N[C@@H]1C(=O)N2C(C(=O)[O-])=C(C[n+]3cccc4c3CCC4)CS[C@H]12)c1csc(N)n1 | inactive
4 | O=P(O)(O)OC[C@H]1O[C@](O)(COP(=O)(O)O)[C@@H](O)[C@@H]1O | inactive
5 | c1ccc2c(c1)OCC(CN1CCCCC1)O2 (stereo not given) | inactive
6 | O=C(O)[C@H]1C(=CCO)O[C@H]2CC(=O)N12 | inactive
7 | O=C1c2ccccc2CN2C(=O)c3ccccc3CN12 | inactive
8 | CC(C)=CCC/C(C)=C/CC/C(C)=C/CC/C=C(\C)CC/C=C(\C)CCC=C(C)C | inactive
9 | Cc1ccc(C(C)(C)c2ccc(C)cc2)cc1 | inactive
10 | CC1CCCCN1CCCOC(=O)c1ccccc1 (stereo not given) | inactive
11 | CC1(C)S[C@@H]2[C@H](NC(=O)C3(N)CCCCC3)C(=O)N2[C@H]1C(=O)O | inactive
12 | COc1ccc(/C=N/NC(=O)c2ccncc2)c(C(=O)O)c1OC | inactive
13 | COc1ccc(C[C@H](C)NC[C@@H](O)c2ccc(O)c(NC=O)c2)cc1 | inactive
14 | Cc1ccccn1 | inactive
15 | CC(=O)NCCCS(=O)(=O)O | inactive
16 | Cc1ncc(COP(=O)(O)O)c(CN)c1O | inactive
17 | OCC1(CO)COC(C(Cl)(Cl)Cl)OC1 | inactive
18 | OC[C@H]1O[C@@](CO)(O[C@H]2O[C@H](CO)[C@@H](O)[C@H](O)[C@H]2O)[C@@H](O)[C@@H]1O | inactive
19 | O=C1CCC(=O)N1CO | inactive
20 | O=C(O)c1ccc(OCCn2ccnc2)cc1 | inactive

Row | Structure (SMILES) | Potency
21 | CCCCO | inactive
22 | CC(=O)Nc1c(I)c(C(=O)O)c(I)c(N(C)C(C)=O)c1I | inactive
23 | O=P(O)(O)OC[C@H](O)CO | inactive
24 | F[Si-2](F)(F)(F)(F)F | inactive
25 | O=C(Nc1ccc(O)cc1)c1ccccc1O | inactive
26 | CCc1ccc(S(=O)(=O)O)cc1 | inactive
27 | Nc1nccs1 | inactive
28 | NC(N)=O | inactive
29 | OCCCNc1ccccc1 | inactive
30 | [O-][N+](=Nc1ccccc1)c1ccccc1 | inactive
31 | C=CCOc1ccc(CC(=O)O)cc1Cl | inactive
32 | CCC(O)c1ccccc1 (stereo not given) | inactive
33 | Cc1cccc(C)c1NC(=O)NC1=CCCN1C | inactive
34 | CC[C@H]1OC(=O)[C@H](C)[C@@H](O[C@H]2C[C@@](C)(OC)[C@@H](O)[C@H](C)O2)[C@H](C)[C@@H](O[C@@H]2O[C@H](C)C[C@H](N(C)C)[C@H]2O)[C@](C)(O)C[C@@H](C)CN(C)[C@H](C)[C@@H](O)[C@]1(C)O | inactive
35 | NC(=S)N=Nc1ccc(NN=C(N)N)cc1 | 44.7 µM (active)
36 | CCOC(=O)[C@@H](N)CS | inactive
37 | Nc1nc(=O)n([C@@H]2CS[C@H](CO)O2)cc1F | inactive
38 | O=C1c2ccccc2C(=O)C1c1ccc(F)cc1 | inactive
39 | CC12CCC(C[N+](C)(CCC[N+](C)(C)C)C1)C2(C)C (stereo not given) | inactive
40 | O=c1[nH]c(=O)n([C@H]2C[C@H](O)[C@@H](CO)O2)cc1/C=C/Br | inactive
